# Test results from PubChem BioAssay (NCATS).
# Results filed as inconclusive are left out. Where a call stands in place of a potency, no number is given. Calls of active or inactive are those of the source. Unless noted, the call rests on the fitted dose curve; in most records, active means well fitted curve in the direction sought with a large enough effect; inconclusive means small, poorly fitted or top-dose-only effect, or another doubt; inactive means no such curve, though single readings can be large; an effect the other way counts as inactive or inconclusive.
# Experiments:
# [1] = qHTS to identify inhibitors of the type 1 interferon - major histocompatibility complex class I in skeletal muscle: primary screen against the NCATS Mechanism Interrogation Plate v5.0 (MIPE) Libary (AID 1347411); further: potency means the concentration at half of the fitted maximal effect; nearly all actives have a fitted effect of over 65% in size
# Method in brief: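 Luminescence from HiBiT-tagged endogenous HLA-B*08:01 served as the MHC class I read-out. CRISPR-engineered C25cl48 human myoblasts received 4.0 ng/ml IFN-beta plus compound for 24 hrs, with an 11-point, 1:3 series topping at 46 uM final.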
# [2] = Primary qHTS for inhibitors of nuclear receptor binding SET domain protein 2 (NSD2) in an isogenic RCH-ACV NSD2 p.E1099K mutant (9B) (AID 1645876); further: potency means the concentration at half of the fitted maximal effect; nearly all actives have a fitted effect of over 70% in size
# [3] = Primary qHTS for inhibitors of nuclear receptor binding SET domain protein 2 (NSD2) in an RCH-ACV wild type WT cells (2C) (AID 1645877); further: potency means the concentration at half of the fitted maximal effect; nearly all actives have a fitted effect of over 70% in size
# [4] = qHTS drug screen for cell cycle checkpoint inhibitors in PARPi-resistant BRCA-mutant ovarian cancer cell lines. (AID 1963452; calls by dose curve); conditions: PEO1/OlaR viability, CellTiter-Glo luminescence, 96 h, stronger effect = lower value
# Method in brief: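 PEO1, PEO4 and PEO1/OlaR ovarian cancer cells, 600 per well, exposed 96 h at 37C to a dilution series. Viability read by CellTiter-Glo luminescence, normalized to DMSO and empty wells; activity summarized as Z-AUC.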
# [5] = qHTS assay to identify inhibitors of the type 1 interferon - major histocompatibility complex class I in skeletal muscle: Counter screen cell viability and HiBit confirmation (AID 1347412); conditions: iHSKM muscle cells + IFN-b, HiBiT or CellTiter-Glo, 24 h; further: potency means the concentration at half of the fitted maximal effect; nearly all actives have a fitted effect of over 60% in size
# Method in brief: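 Human myoblast knock-in line, 4.0 ng/ml IFN-beta stimulation, 24 h compound treatment. Endpoints: HiBiT lytic luminescence (HLA-B level) and CellTiter Glo (ATP). Dosing 12 concentrations, 3-fold steps, 46 uM highest final.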
# [6] = HPAF-II 24hr Apoptosis Induction qHTS against the NCATS CANVASS Library (AID 1347356)
# Method in brief: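 Luminescent caspase-3/7 signal (DEVD substrate, Caspase-Glo) served as read-out, taken 15 min after reagent addition to HPAF-II cells exposed 24 h to compounds.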
# [7] = HEK293 18hr Apoptosis Induction qHTS against the NCATS CANVASS Library (AID 1347357)
# Method in brief: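 Natural products applied to HEK293 for 18 hr; Caspase-Glo 3/7 readout.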
# [8] = HPAF-II 12hr Apoptosis Induction qHTS against the NCATS CANVASS Library (AID 1347358)
# Method in brief: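 500 HPAF-II cells/well; cmpds 11-pt; 12 hr, 37 degrees C/5% CO2; Caspase-Glo 3/7 added, 15 min RT dark; luminescence read. Doxorubicin titration as control.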
# [9] = HEK293 24hr Apoptosis Induction qHTS against the NCATS CANVASS Library (AID 1347359)
# Method in brief: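 HEK293 cells (500/well, DMEM + 10% FBS) were exposed to compounds in an 11-point series for 24 hours at 37 degrees C, then caspase-3/7 activity was read by Caspase-Glo DEVD luciferase luminescence after 15 min.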
# [10] = HPAF-II 18hr Apoptosis Induction qHTS against the NCATS CANVASS Library (AID 1347360)
# Method in brief: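 Luminescent DEVD-substrate signal, proportional to caspase activity, is measured in HPAF-II cells after 18-hour treatment across a concentration series; doxorubicin serves as control.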
# [11] = HEK293 12hr Apoptosis Induction qHTS against the NCATS CANVASS Library (AID 1347361)
# Method in brief: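 Luminescent caspase-3/7 signal, proportional to enzyme activity, was recorded from HEK293 cultures in DMEM + 10% FBS treated for 12 hours with titrated natural products (11 points). Doxorubicin (0.1nM - 4uM) served as control.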
# [12] = biological target: Luciferin 4-monooxygenase (Photinus pyralis) (UniProt P08659); test: Firefly luciferase counterscreen qHTS: Assay Interference Panel against the NCATS CANVASS Library (AID 1347363); further: series mostly up to about 57 µM
# Chain of Luciferin 4-monooxygenase (Photinus pyralis) (P08659 whole entry, looked up): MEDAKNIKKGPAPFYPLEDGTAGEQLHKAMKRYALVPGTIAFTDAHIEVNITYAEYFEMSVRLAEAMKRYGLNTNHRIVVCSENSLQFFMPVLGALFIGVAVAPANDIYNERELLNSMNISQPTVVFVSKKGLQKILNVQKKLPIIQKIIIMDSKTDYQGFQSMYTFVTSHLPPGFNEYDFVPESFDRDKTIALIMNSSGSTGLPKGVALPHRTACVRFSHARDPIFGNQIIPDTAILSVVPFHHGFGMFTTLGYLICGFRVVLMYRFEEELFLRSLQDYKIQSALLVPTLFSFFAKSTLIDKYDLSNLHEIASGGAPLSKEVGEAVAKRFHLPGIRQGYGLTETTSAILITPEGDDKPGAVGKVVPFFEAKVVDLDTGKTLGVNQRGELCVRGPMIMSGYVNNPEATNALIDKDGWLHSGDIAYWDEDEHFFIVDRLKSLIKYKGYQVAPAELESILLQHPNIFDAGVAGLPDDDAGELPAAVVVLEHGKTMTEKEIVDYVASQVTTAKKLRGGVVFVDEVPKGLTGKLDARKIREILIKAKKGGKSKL
# Method in brief: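 Purified P. pyralis luciferase was added to compounds (11-point series) preincubated 15 min at room temperature with substrate containing 0.013 mM D-luciferin and 0.013 mM ATP; luminescence was read after 5 min.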
# [13] = qHTS for ATAD5 Agonist screened against the NCATS CANVASS Library (AID 1347367);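 further: luciferase reporter driven by ATAD5 which rises upon DNA damage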
# Method in brief: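 Genotoxicity was scored as increased ATAD5-luciferase luminescence in HEK293T after 16hr of exposure, with cell viability measured by fluorescence beforehand in the same well.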
# [14] = biological target: Nuclear receptor subfamily 1 group I member 3 (Homo sapiens) (UniProt Q14994); test: qHTS for Constitutive Androstane Receptor (CAR) Antagonist screened against the NCATS CANVASS Library (AID 1347372); further: potency means the concentration at half of the fitted maximal effect
# Chain of Nuclear receptor subfamily 1 group I member 3 (Homo sapiens) (Q14994 whole entry, looked up): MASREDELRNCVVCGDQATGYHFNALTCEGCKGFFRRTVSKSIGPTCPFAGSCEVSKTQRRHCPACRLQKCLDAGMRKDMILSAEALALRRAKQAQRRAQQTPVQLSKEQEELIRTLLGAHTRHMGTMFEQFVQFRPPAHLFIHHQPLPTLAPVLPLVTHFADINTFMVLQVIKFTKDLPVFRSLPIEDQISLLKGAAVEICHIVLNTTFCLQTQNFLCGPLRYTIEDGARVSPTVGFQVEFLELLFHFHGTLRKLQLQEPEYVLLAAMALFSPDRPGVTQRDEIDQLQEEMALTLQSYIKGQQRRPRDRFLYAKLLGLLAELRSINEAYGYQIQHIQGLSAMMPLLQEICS
# Method in brief: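 HepG2 cells stably carrying hCAR and a CYP2B6-2.2kb luciferase reporter were exposed to compounds plus 50 nM CITCO for 24hr at 37C. CAR activity was read by ONE-Glo luminescence, with viability measured first by CellTiter-Fluor.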
# [15] = 10-beta competent E. coli microbial cell viability qHTS against the NCATS CANVASS Library (AID 1347376); further: series mostly up to about 46 µM
# Method in brief: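 E. coli 10-beta, 0.2 OD; cpds 11-pt; o/n 37C, 5% CO2; BacTiter-Glo 20 min RT; luminescence (ATP) = viable cells. Daunomycin ctrl.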
# [16] = Inflammasome Signaling qHTS Counterscreen: IL-1-beta AlphaLISA counterscreen against the NCATS CANVASS Library (AID 1347381);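 further: cell-free check with purified IL-1β in medium and no THP-1 cells; series mostly up to about 57 µM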
# Method in brief: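 Cell-free interference check: compounds added to medium spiked with 4 pg purified IL-1β. Anti-IL-1β acceptor beads (6 ug/mL) with 0.6 nM biotinylated antibody added for 1 h at RT, then streptavidin donor beads (24 ug/mL) for 30 min in the dark. AlphaLISA read at 680/615 nm.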
# [17] = Cytotoxicity qHTS for assessment of Hepg2 cells membrane integrity screened against the NCATS CANVASS Library (AID 1347387)
# Method in brief: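 qHTS, 11-pt conc. series, 0.59 nM - 46 uM final; HepG2 2000 cells/well, overnight attachment; 5 hr compound exposure 37C/5% CO2; CytoTox-ONE, 10 min RT; fluorescence ex560/em590 = LDH from damaged membranes.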
# [18] = qHTS for activators of dead-cell proteases activity screened against the NCATS CANVASS Library (AID 1347392);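 further: luminescence from protease leaking out of membrane-damaged cells cleaving impermeant substrate; rising signal means more cytotoxicity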
# Method in brief: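 HepG2 cells (2000/well) attached 18 h at 37C, then exposed 5 h to compounds (11-point qHTS). Dead-cell protease activity read as luminescence from cell-impermeant AAF-aminoluciferin substrate after 15 min at room temperature.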
smiles,measurement,setting,value
COc1cc2c(NC3CCN(C4CCCCC4)CC3)nc(N3CCCN(C(C)C)CC3)nc2cc1OCCCN1CCCCC1,Potency,[1],11.7 µM (active)
same,Potency,[2],4.68 µM (active)
same,Potency,[3],5.25 µM (active)
same,Z-AUC,[4],1.47 (inactive)
same,Z-AUC,[4]; measured here: PEO1 parental Z-AUC,1.1
same,Z-AUC,[4]; measured here: PEO4 Z-AUC,0.674
same,Potency,[5]; HiBiT,17.6 µM (active)
same,Potency,[5]; Viability,24.9 µM (active)
CC[C@@H](c1cc(OC)c(OC)cc1OC)[C@H](C)[C@@H](/C(C)=C/c1cc(OC)c(OC)cc1OC)c1cc(OC)c(OC)cc1OC,outcome,[6],inactive
same,Potency,[7],inactive
same,Potency,[8],inactive
same,Potency,[9],inactive
same,Potency,[10],inactive
same,outcome,[11],inactive
same,Potency,[12],inactive
same,Potency,[13],inactive
same,Potency,[14],inactive
same,outcome,[15],inactive
same,outcome,[16],inactive
same,outcome,[17],inactive
same,Potency,[18],inactive
COc1cc(C2C3=C(Cc4cc5c(cc42)OCO5)C(=O)OC3)cc(OC)c1OC (centres undefined),outcome,[6],inactive
same,Potency,[7],inactive
same,Potency,[8],inactive
same,Potency,[9],inactive
same,Potency,[10],inactive
same,outcome,[11],inactive
same,Potency,[12],inactive
same,Potency,[13],inactive
same,Potency,[14],0.117 µM (active)
same,outcome,[15],inactive
same,outcome,[16],inactive
same,outcome,[17],inactive
same,Potency,[18],inactive
COc1cc2oc3ccccc3c(=O)c2cc1OC,Potency,[7],inactive
same,Potency,[8],inactive
same,Potency,[9],inactive
same,Potency,[10],inactive
same,outcome,[11],inactive
same,Potency,[13],inactive
same,Potency,[14],inactive
same,outcome,[15],inactive
same,outcome,[16],inactive
same,outcome,[17],inactive
same,Potency,[18],inactive
CC[C@@H]1[C@H](C)[C@H](c2cc(OC)c(OC)cc2OC)[C@@H](C)[C@H](c2cc(OC)c(OC)cc2OC)[C@]12C=C(OC)C(=O)C=C2OC,Potency,[7],inactive
same,Potency,[9],inactive
same,outcome,[11],inactive
same,Potency,[12],inactive
same,Potency,[13],inactive
same,Potency,[14],inactive
same,outcome,[16],inactive
same,outcome,[17],inactive
C=C1C(=O)O[C@H]2[C@H]1CCC(C)=C1CC[C@@](C)(O)[C@@H]12,outcome,[6],inactive
same,Potency,[7],inactive
same,Potency,[8],inactive
same,Potency,[9],inactive
same,Potency,[10],inactive
same,outcome,[11],inactive
same,Potency,[12],inactive
same,Potency,[13],inactive
same,Potency,[14],inactive
same,outcome,[15],inactive
same,outcome,[16],inactive
same,outcome,[17],inactive
same,Potency,[18],inactive
CC1=C(C)C(=O)OC(C(C)C2(O)CCC3C4C5OC5C5(O)CC=CC(=O)C5(C)C4CCC32C)C1 (centres undefined),outcome,[6],inactive
same,Potency,[7],inactive
same,Potency,[8],inactive
same,Potency,[9],inactive
same,Potency,[10],inactive
same,outcome,[11],inactive
same,Potency,[12],inactive
same,Potency,[13],inactive
same,Potency,[14],inactive
same,outcome,[15],inactive
same,outcome,[16],inactive
same,outcome,[17],inactive
same,Potency,[18],inactive
